According to the supplement of paper PMC6555819:

tested on: VDR:RXRa (NR concentration 270 nM, RXRa partner concentration 90 nM); assay: PBM binding z-score (relative to random genomic background probes); higher = stronger binding; sequences stand for … in GC…GCGATTGACAGCGTAGAATGAAGG
Experimental: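 Protein-binding microarray (Agilent 4x180K custom design, double-stranded 60-nt probes: 5' GC cap, 34-nt variable region, 24-nt constant primer region; full probe sequence given). Purified or IVT nuclear receptor:RXRα heterodimers (3:1 NR:RXRα, mostly 270:90 nM) or homodimers were incubated for 1 h in PBS with 2% milk and no ligand, then detected with Alexa488 antibodies. Fluorescence from o1-orientation probes (~5 replicates averaged) was converted to z-scores against 500 random hg19 background probes. Variable regions are seed direct-repeat (DR0–DR5) sites, all their single-nucleotide variants and half-site ablations.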

Going from CCTTACGGGTCACGTGGTTATAGCACGACGAGCG to TACCCTAGGTCATGGGCCAGTATACCACGCGAAC, the PBM binding z-score falls from 3.94 to 2.67.

First: CTCGAAAGGTCGTGCTCAGATGAGTATACCAAAC
Second: AGAATGAGGTCATACGTAGATCAGGGAAGAAAGT
The PBM binding z-score of the first is lower: 3.09 for the first, 5.41 for the second.

Compared with ATCGAAAGGTCGACCAGGTGAGTATACACCGTTT, GCTTAAGGGTCAAAGGTTATAGCATGAATAGAAT is higher in PBM binding z-score: 3.73 for the first, 6.45 for the second.

First: GCATATAGGTAATACAAGGTCAAAGTCCGATTGT
Second: GCTGCTAGGTCAACTGATGGTCAACTAAAGCTCG
The PBM binding z-score of the first is higher: 4.39 for the first, 2.07 for the second.

Compared with CTCGAAAGGTCATGCTCAGGTGAGTATACCAAAC, CGTCCAAGGTCAAAGGTCAATGAAGAGATGACGG is higher in PBM binding z-score: 5.69 for the first, 7.06 for the second.

Compared with CGTCCAAGGTTAAGGTCAGTGAAAGAGACTCGAA, TAGCCTAGGTTATGGGCCAGTATACCACGCGAAC is lower in PBM binding z-score: 2.5 for the first, -0.0238 for the second.

First: TCTTGTAGATCAATAGAAGTTAAGAAAGTGCGCT
Second: ATCGAAAGGTCGAAGGTGCGTATACCCACCCGAA
The PBM binding z-score of the first is lower: 0.744 for the first, 2.58 for the second.

Compared with TATAAAGGGTCAAAGGCCAGAGTACGAATGTCGA, CGTCAAAGTTCAAGGTCACGTAACAGAAAGCAGC is higher in PBM binding z-score: 4.86 for the first, 5.84 for the second.

Compared with CGTCCAAGGTCACAGAGGTCAGTGAATGCCGAGT, TGTCAATGTTCAAAGGTAACGTAAGTATCCACAC is lower in PBM binding z-score: 7.74 for the first, 0.373 for the second.

First: CGAACAAGGTCATTGACAGGACAGTGAATAGTAA
Second: AGAATGAGGTTACCAAAGGTCAGGGAAACGCTTG
The PBM binding z-score of the first is lower: 4.88 for the first, 5.67 for the second.

Compared with CGAACTAGGTCTAAGGACAGTGAAAGGCGACGTA, CTATGTGGGTTAAGGGGGTCATTCAGTTTGAAAG is higher in PBM binding z-score: -0.556 for the first, 7.5 for the second.

Compared with CGAACTAGGTCAAGGACAGTAAATCTCCGCACGC, CCTTACGGGTCACGAGGTTGTAGCACGACGAGCG is higher in PBM binding z-score: 1.33 for the first, 5.26 for the second.

Going from CGTCAAAGGTCAACTAAGGTAACGTAAAGCACGC to TCTCGGAGGACACAAAGGTCAGAGCTTTCCAGAG, the PBM binding z-score falls from 6.2 to 3.68.

Compared with ATATGTAGGTTATCGGGTCATACAGTTTGCGCAT, AATACGGGGTCACTAGGCCAGAGTAGGTACGAAT is higher in PBM binding z-score: 5.13 for the first, 6.16 for the second.

Going from ATATGTAGGTTACCTGGGGTCATTCAGACTAGGC to TACCCTAGGTCATTCAGGGGCCAGTATAGAAAGC, the PBM binding z-score falls from 6.78 to 3.44.

Compared with TAGCCTAGGTCATACAGGGGCCAGTATAGAAAGC, ATCGAAAGGTCCAAGGTGAGTATACCCACCCGAA is lower in PBM binding z-score: 2.6 for the first, 0.423 for the second.

Compared with CCTACTGGACCAAGGTCATTGATCAGTCAAAGCA, TGTCAAAGTTCAAAGGTGACGTAAGTATCCACAC is higher in PBM binding z-score: 3.44 for the first, 5.65 for the second.

First: CAAACTAGGTCACTAAAGGTCAAAGTCGAATGAC
Second: CCTACTGGGCCAAAGGTGATTGATTCCAATGCTC
The PBM binding z-score of the first is higher: 6.48 for the first, 0.0696 for the second.

Compared with AGAATGAGGTTACCAAAGTTCAGGGAAACGCTTG, CCTCGGAGGACAGAAGGTCAAAGCTGTCCGCTTT is lower in PBM binding z-score: 5.53 for the first, 2.84 for the second.

Compared with CGAACTAGGTCATTGACAGGACAGTGGATAGTAA, GGAACGAGGTCAAGTTGATAGCAGAGTTTGATGG is higher in PBM binding z-score: 2.15 for the first, 5.84 for the second.
